Results on nine molecules are retold here after PubChem BioAssay.

Values without a mark were called inactive.

A short description of the experiment: E. coli acrAB mutant growth effects, primary screen, E. coli filamentation inducers, strain DRC39, OD650, 24 h (AID 1178).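 Also: growth measured as culture turbidity by optical density at 650 nm; test concentration not given here.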 The following applies: higher = more signal, called active from +8 up or from −8 down.
Consider `N#Cc1ccc(NN2C(C(O)c3ccccc3)C=CC3C(=O)N(c4ccccc4)C(=O)C32)cc1` (centres undefined), for which the z-score was -0.371.

For the molecule `O=C(NCc1ccccc1)[C@]1(Cc2ccccc2)N=C(c2ccc(OCCCO)cc2)O[C@@H]1c1ccccc1`, the z-score is 0.653.

For the molecule `CC(C)CCC[C@@H](C)[C@H]1CC[C@@]2(C)C3=C(CC[C@]12C)[C@@]1(C)CC[C@H](OC(=O)C(C)(C)C)C(C)(C)C1CC3` (some centres undefined), the z-score is 1.41.

As to `NC(=O)NCC#Cc1ccc2c(c1)[C@]1(C(=O)N2)[C@H](c2ccc(OCCO)cc2)N2[C@H](c3ccccc3)[C@H](c3ccccc3)OC(=O)[C@H]2[C@@H]1C(=O)N1CCCCCCC1`, the z-score was -0.172.

Take `[N-]=[N+]=Nc1ccccc1[C@H]1OC(c2ccc(OCCCO)cc2)=N[C@@]1(Cc1ccccc1)C(=O)NCc1ccccc1`: the z-score is 2.01.

Take `COCCOC(=O)N1C(=O)[C@@]2(c3cc(C#CCC(C(=O)OC)C(=O)OC)ccc31)[C@H](C(=O)N1CCCCCCC1)[C@H]1C(=O)O[C@H](c3ccccc3)[C@H](c3ccccc3)N1[C@@H]2c1ccc(O)cc1`: the z-score was -0.543.

With `C=CC[C@]1(C(=O)NCC(O)CO)N=C(c2ccc(OCCCO)cc2)O[C@H]1c1ccccc1N=[N+]=[N-]` (some centres undefined), the z-score is 0.769.

For `O=C(Nc1cc(Br)ccc1C(=O)NCc1cccc(O)c1)c1ccccc1`, the z-score is 1.45.

Take `CC1CC/C=C\[C@H]2OC34C=CCN(c5ccc(Cl)cc5)C(=O)[C@H]3N(C(CO)C(C)C)C(=O)[C@]4(C)C2C(=O)O1` (some centres undefined): the z-score was -0.163.
